# Test results: the supplement of paper PMC11732987, “Enantioselective OTUD7B fragment discovery through chemoproteomics screening and high-throughput optimisation” (Communications Chemistry, 2025)
# Unmarked numbers belong to inactive results.
# Experiments:
# Test in all cases: log2 ratio of Biotin-Ahx-Ub-VS probe labelling (fragment/DMSO); higher = less target engagement (more negative = stronger competition), active = hit call of the paper (q ≤ 0.05, log2 ratio ≤ -1)
# Conditions in all cases: compound concentration: 200 uM; treatment time: 3 h
# OTUD6B = biological target: T1, OTUD6B (UniProt Q8N6M0)
# T1 sequence (whole entry): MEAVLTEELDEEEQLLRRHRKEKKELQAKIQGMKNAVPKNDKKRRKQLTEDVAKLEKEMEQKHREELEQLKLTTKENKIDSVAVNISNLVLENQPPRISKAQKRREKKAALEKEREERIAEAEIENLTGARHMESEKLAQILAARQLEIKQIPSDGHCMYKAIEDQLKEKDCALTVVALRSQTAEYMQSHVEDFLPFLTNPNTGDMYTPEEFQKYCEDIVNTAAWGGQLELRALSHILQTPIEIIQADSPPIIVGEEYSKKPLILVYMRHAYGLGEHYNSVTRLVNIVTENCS
# How it was run: (§1)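 Lysate from HEK293T cells, 495 µg per sample in Tris/CHAPS/IGEPAL buffer with protease inhibitors, was treated for 3 h in triplicate with fragment at 200 µM or vehicle. Biotin-Ahx-Ub-VS was next added at 0.5 µM final for 1 h. The labelled DUBs were enriched with NeutrAvidin, digested with LysC and trypsin, and run by diaPASEF LC-MS/MS, with values given as average log2 fragment/vehicle ratios by unpaired t-test on global-median-normalised Spectronaut quantities of proteins with ≥2 unique peptides.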
# OTUD7B = biological target: T2, OTUD7B (UniProt Q6GQQ9)
# T2 sequence (whole entry): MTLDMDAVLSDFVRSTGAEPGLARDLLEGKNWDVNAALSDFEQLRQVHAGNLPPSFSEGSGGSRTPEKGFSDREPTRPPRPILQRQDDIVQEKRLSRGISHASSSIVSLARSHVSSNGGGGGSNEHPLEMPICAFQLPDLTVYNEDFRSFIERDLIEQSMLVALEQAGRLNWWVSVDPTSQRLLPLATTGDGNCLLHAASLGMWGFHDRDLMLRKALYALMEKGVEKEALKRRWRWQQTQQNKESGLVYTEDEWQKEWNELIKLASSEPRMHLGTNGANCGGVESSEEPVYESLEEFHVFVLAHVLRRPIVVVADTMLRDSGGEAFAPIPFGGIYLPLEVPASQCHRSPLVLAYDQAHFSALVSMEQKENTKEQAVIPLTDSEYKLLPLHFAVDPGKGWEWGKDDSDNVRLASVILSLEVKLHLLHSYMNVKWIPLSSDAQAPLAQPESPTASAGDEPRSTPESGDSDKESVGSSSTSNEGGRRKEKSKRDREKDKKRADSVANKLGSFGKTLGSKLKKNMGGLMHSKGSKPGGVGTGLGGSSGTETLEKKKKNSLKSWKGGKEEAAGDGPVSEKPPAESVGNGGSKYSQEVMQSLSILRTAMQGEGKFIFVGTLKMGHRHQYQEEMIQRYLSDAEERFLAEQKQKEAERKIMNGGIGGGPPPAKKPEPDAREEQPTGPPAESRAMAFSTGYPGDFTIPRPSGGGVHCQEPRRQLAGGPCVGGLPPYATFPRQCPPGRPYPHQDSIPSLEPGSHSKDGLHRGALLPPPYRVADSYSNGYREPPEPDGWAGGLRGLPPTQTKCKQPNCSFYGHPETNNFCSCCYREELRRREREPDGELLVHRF
# How it was run: as §1
# PRPF8 = PRPF8 (UniProt Q6P2Q9)
# How it was run: as §1
# PSMD7 = biological target: T3, PSMD7 (UniProt P51665)
# T3 sequence (whole entry): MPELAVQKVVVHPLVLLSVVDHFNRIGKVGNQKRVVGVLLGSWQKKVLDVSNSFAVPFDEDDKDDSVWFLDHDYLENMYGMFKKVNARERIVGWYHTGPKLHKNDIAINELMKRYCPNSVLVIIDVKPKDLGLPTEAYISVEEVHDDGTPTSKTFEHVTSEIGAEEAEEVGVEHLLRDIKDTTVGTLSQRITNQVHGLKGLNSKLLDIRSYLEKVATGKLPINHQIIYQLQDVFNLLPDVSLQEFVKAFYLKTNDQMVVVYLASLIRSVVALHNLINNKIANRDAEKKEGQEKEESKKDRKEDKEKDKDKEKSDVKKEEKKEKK
# How it was run: as §1
# UCHL1 = UCHL1 (UniProt P09936)
# How it was run: as §1
# UCHL3 = biological target: T4, UCHL3 (UniProt P15374)
# T4 sequence (whole entry): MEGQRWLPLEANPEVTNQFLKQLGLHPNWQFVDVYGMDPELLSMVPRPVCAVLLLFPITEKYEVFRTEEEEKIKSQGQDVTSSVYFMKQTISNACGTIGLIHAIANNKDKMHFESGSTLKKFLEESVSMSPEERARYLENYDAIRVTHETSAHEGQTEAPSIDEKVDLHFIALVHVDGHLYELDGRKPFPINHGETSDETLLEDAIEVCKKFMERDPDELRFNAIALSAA
# How it was run: as §1
# UCHL5 = biological target: T5, UCHL5 (UniProt Q9Y5K5)
# T5 sequence (whole entry): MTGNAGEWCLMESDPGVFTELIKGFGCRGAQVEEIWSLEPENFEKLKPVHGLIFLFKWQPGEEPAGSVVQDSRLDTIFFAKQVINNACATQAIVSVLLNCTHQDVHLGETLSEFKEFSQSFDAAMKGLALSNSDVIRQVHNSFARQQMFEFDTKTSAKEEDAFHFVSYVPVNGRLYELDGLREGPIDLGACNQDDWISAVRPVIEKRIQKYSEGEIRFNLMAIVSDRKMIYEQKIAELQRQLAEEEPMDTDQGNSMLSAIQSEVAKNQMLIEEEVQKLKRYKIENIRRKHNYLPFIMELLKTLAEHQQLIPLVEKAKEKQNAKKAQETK
# How it was run: as §1
# USP10 = USP10 (UniProt Q14694)
# How it was run: as §1
# USP15 = biological target: T6, USP15 (UniProt Q9Y4E8)
# T6 sequence (whole entry): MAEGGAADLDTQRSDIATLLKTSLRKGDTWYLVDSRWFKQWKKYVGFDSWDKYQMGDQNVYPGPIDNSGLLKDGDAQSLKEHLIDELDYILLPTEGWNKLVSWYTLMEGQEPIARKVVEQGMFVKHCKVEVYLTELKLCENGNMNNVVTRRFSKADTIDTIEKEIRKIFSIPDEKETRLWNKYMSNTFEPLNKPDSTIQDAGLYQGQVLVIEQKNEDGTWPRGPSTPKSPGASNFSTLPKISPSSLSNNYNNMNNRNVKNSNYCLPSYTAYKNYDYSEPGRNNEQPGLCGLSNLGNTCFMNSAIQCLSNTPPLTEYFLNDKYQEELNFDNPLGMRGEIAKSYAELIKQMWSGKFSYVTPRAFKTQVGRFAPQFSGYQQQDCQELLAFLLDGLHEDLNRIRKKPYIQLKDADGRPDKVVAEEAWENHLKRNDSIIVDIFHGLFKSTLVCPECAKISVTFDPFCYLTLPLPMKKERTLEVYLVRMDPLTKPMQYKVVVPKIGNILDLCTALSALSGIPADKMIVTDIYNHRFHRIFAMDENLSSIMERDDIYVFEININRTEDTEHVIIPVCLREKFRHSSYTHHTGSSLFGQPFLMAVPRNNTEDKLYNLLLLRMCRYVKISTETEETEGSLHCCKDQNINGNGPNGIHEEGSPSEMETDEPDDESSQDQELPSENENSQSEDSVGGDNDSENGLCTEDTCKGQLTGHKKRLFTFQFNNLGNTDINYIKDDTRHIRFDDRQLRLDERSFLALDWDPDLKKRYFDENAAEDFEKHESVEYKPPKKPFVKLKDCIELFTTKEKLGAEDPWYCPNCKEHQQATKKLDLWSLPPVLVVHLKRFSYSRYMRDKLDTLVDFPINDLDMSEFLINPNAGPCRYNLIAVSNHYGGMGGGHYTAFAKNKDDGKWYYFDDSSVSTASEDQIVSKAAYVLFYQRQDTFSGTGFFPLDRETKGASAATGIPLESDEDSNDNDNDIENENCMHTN
# How it was run: as §1
# USP16 = USP16 (UniProt Q9Y5T5)
# How it was run: as §1
# USP16, sequence (Q9Y5T5 whole entry, looked up): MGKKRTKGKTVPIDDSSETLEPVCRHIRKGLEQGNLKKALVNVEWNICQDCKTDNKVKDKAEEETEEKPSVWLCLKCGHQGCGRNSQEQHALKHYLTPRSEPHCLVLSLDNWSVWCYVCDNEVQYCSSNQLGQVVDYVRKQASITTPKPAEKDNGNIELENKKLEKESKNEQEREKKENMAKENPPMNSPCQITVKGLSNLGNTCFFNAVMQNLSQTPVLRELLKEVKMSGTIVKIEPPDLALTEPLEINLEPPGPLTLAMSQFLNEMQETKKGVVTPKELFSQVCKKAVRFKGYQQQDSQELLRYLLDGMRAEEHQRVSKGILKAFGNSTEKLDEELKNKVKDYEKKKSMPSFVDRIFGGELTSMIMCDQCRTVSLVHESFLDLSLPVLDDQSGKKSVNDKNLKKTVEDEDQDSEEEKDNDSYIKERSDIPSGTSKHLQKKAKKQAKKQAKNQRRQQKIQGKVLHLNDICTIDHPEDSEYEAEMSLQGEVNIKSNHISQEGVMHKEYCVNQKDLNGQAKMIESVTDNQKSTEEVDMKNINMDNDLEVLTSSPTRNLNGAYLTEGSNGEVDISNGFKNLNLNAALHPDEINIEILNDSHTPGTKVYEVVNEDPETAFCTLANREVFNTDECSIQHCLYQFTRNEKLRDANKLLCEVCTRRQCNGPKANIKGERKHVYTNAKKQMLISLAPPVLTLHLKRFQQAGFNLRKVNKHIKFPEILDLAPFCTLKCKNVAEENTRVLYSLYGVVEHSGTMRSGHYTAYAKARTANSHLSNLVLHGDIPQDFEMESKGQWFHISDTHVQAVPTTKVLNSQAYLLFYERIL
# UCHL1, sequence (P09936 whole entry, looked up): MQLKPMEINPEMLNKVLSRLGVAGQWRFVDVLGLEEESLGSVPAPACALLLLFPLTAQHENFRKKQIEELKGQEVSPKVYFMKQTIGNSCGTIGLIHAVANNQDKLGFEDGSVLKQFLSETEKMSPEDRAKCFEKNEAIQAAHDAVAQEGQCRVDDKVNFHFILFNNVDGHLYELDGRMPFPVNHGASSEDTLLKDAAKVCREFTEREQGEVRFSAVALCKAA
# USP10, sequence (Q14694 whole entry): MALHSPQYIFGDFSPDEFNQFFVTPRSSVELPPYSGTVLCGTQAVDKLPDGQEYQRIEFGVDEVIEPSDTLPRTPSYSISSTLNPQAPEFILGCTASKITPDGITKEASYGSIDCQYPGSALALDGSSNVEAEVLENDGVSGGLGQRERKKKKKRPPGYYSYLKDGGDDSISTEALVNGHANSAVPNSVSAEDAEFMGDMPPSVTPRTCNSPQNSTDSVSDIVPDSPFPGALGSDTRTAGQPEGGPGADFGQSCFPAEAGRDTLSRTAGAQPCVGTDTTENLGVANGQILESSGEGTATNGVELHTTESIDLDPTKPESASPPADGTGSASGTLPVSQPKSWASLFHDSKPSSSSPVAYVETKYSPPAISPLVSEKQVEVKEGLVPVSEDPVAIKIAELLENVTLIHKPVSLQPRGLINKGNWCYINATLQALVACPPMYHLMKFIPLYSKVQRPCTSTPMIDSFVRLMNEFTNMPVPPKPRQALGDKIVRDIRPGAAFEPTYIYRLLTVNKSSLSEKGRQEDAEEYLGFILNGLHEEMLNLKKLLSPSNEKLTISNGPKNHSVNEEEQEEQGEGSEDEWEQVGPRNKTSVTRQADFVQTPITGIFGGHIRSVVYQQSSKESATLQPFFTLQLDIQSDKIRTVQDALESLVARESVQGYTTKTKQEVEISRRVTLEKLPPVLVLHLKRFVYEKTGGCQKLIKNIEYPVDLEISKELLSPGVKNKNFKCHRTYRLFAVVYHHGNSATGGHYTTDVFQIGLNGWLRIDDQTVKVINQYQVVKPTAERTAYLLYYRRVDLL
smiles,measurement,setting,value
O=C(CN1CCN(C(=O)CCl)CC1)Nc1cccc(F)c1,log2 ratio of Biotin-Ahx-Ub-VS probe labelling,OTUD6B,-0.321
same,log2 ratio of Biotin-Ahx-Ub-VS probe labelling,OTUD7B,-0.452
same,log2 ratio of Biotin-Ahx-Ub-VS probe labelling,PRPF8,-0.19
same,log2 ratio of Biotin-Ahx-Ub-VS probe labelling,PSMD7,-0.137
same,log2 ratio of Biotin-Ahx-Ub-VS probe labelling,UCHL1,-1.08 (active)
same,log2 ratio of Biotin-Ahx-Ub-VS probe labelling,UCHL3,-0.122
same,log2 ratio of Biotin-Ahx-Ub-VS probe labelling,UCHL5,-0.336
same,log2 ratio of Biotin-Ahx-Ub-VS probe labelling,USP10,0.0386
same,log2 ratio of Biotin-Ahx-Ub-VS probe labelling,USP15,-0.225
same,log2 ratio of Biotin-Ahx-Ub-VS probe labelling,USP16,-0.245
